Experiment [1] has as its target Glucocorticoid receptor (Homo sapiens) (UniProt P04150). Kind of experiment: GR-GFP Redistribution (AID 450;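 active means compounds whose dose series gives a full or clear partial fitted curve of increased nuclear translocation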; further: potency means the concentration at half of the fitted maximal effect). The conditions noted are these: U2OS GR-GFP nuclear translocation, laser cytometry, 2 h.
A short description of experiment [2]: S16 Schwann cell PMP22 intronic element beta-lactamase assay (AID 624044; calls by dose curve; further: nearly all actives have a fitted effect of over 15% in size). The conditions noted are these: S16 rat Schwann cells, PMP22 element beta-lactamase FRET, 24 h; series mostly up to 17.1 µM. Summed up:
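Rat S16 Schwann cells with beta-Lac driven by a PMP22 intronic element, compound-treated 24 h at 37 °C. LiveBLAzer FRET B/G read: 460 nm normalized to potassium clavulanate vs DMSO; 535 nm FRET as viability; concentration-effect curves classified.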

In experiment [3] the test system is CP211. Put plainly: qHTS profiling for inhibitors of Plasmodium falciparum proliferation (AID 504749). Further: nearly all actives have a fitted effect of over 60% in size. Further: potency means the concentration at half of the fitted maximal effect. The conditions noted are these: P. falciparum in erythrocytes, SYBR Green DNA, 72 h; series mostly up to 12.8 µM. Summed up:
(§1)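 P. falciparum-infected erythrocytes (0.3% parasitemia, 2.5% hematocrit final) were exposed to compounds for 72 h at 37 C in 5% CO2, then lysed with SYBR Green buffer overnight at room temperature; parasite DNA fluorescence was normalized to artemisinin and DMSO controls.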
In general terms: qHTS replaces the single test concentration by a dilution series.

The subject of experiment [4] is CP237. Described as above. The conditions noted are these: P. falciparum in erythrocytes, SYBR Green DNA, 72 h; series mostly up to 12.8 µM. Summed up: as §1
Experiment [5] concerns CP252. The experiment is described as above. The conditions noted are these: P. falciparum in erythrocytes, SYBR Green DNA, 72 h; series mostly up to 12.8 µM. Summed up: as §1
Experiment [6] deals with CP266. The experiment is described as above. The conditions noted are these: P. falciparum in erythrocytes, SYBR Green DNA, 72 h; series mostly up to 12.8 µM. Summed up:
as §1

Experiment [7] has as its system CP269. Described as above. The conditions noted are these: P. falciparum in erythrocytes, SYBR Green DNA, 72 h; series mostly up to 12.8 µM. Summed up: as §1
The test system of experiment [8] is CP286. The description is as above. The conditions noted are these: P. falciparum in erythrocytes, SYBR Green DNA, 72 h; series mostly up to 12.8 µM. Summed up:
as §1

Experiment [9] has as its system CP297. Described as above. The conditions noted are these: P. falciparum in erythrocytes, SYBR Green DNA, 72 h; series mostly up to 12.8 µM. Summed up: as §1
The subject of experiment [10] is HB3. The description is as above. The conditions noted are these: P. falciparum in erythrocytes, SYBR Green DNA, 72 h; series mostly up to 12.8 µM. Summed up:
as §1

Experiment [11] deals with CP256. The experiment is described as above. The conditions noted are these: P. falciparum in erythrocytes, SYBR Green DNA, 72 h; series mostly up to 12.8 µM. Summed up:
as §1

In experiment [12] the test system is CP325. The experiment is described as above. The conditions noted are these: P. falciparum in erythrocytes, SYBR Green DNA, 72 h; series mostly up to 12.8 µM. Summed up: as §1
Experiment [13] deals with DIV14. The experiment is described as above. The conditions noted are these: P. falciparum in erythrocytes, SYBR Green DNA, 72 h; series mostly up to 12.8 µM. Summed up: as §1
For experiment [14], the system named is ATS95. The description is as above. The conditions noted are these: P. falciparum in erythrocytes, SYBR Green DNA, 72 h; series mostly up to 12.8 µM. Summed up: as §1
For experiment [15], the system named is CP194. The experiment is described as above. The conditions noted are these: P. falciparum in erythrocytes, SYBR Green DNA, 72 h; series mostly up to 12.8 µM. Summed up: as §1
The test system of experiment [16] is CP247. Described as above. The conditions noted are these: P. falciparum in erythrocytes, SYBR Green DNA, 72 h; series mostly up to 12.8 µM. Summed up: as §1
The subject of experiment [17] is Dd2. The description is as above. The conditions noted are these: P. falciparum in erythrocytes, SYBR Green DNA, 72 h; series mostly up to 12.8 µM. Summed up: as §1
The test system of experiment [18] is P93_24. The experiment is described as above. The conditions noted are these: P. falciparum in erythrocytes, SYBR Green DNA, 72 h; series mostly up to 12.8 µM. Summed up:
as §1

Experiment [19] deals with P94_40. The experiment is described as above. The conditions noted are these: P. falciparum in erythrocytes, SYBR Green DNA, 72 h; series mostly up to 12.8 µM. Summed up:
as §1

Experiment [20] concerns TAB113. The description is as above. The conditions noted are these: P. falciparum in erythrocytes, SYBR Green DNA, 72 h; series mostly up to 12.8 µM. Summed up: as §1

Values without a mark were called inactive. Results filed as inconclusive are left out. Calls of active or inactive are those of the source. Unless noted, the call rests on the fitted dose curve; in most records, active means well fitted inhibition curve with a large enough effect; inconclusive means small, poorly fitted or top-dose-only effect; inactive means flat fitted curve, though single readings scatter.

Chain of Glucocorticoid receptor (Homo sapiens) (P04150 whole entry, looked up): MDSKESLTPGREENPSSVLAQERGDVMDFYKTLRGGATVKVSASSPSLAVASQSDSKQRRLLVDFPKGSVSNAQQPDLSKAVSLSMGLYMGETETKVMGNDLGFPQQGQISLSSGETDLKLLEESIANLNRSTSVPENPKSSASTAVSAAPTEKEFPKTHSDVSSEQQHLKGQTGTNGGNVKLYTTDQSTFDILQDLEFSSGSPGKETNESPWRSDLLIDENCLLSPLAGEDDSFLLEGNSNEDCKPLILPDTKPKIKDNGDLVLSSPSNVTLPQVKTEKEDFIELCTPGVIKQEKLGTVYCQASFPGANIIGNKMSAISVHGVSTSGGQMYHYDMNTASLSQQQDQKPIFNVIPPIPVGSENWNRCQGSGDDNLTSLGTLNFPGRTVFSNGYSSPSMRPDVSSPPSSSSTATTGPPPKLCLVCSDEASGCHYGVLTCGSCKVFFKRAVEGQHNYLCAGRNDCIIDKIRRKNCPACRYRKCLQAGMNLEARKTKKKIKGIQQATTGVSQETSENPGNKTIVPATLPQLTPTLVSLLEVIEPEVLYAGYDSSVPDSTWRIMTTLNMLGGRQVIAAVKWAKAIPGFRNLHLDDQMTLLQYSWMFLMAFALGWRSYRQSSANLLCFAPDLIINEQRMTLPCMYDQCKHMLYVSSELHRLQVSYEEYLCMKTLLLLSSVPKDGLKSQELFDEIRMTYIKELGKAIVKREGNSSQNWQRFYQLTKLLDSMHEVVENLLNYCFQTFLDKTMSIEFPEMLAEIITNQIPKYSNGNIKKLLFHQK

Take `CC(C)(C)NC(=O)[C@@H]1C[C@H]2CCCC[C@@H]2CN1C[C@H](O)[C@H](Cc1ccccc1)NC(=O)[C@@H](CC(N)=O)NC(=O)c1ccc2ccccc2n1`: the Potency in [1] is above 20.6 µM.

For the compound `COC(=O)C1=C(C)NC(C)=C(C(=O)OCCN(C)Cc2ccccc2)[C@H]1c1cccc([N+](=O)[O-])c1`, the Potency in experiment [1] was above 20.6 µM.

As for `CN1CCO[C@H](c2ccccc2)c2ccccc2C1`, the Potency entry in experiment [2], in experiment [3], in [5], in experiment [6], in experiment [7] and in experiment [8] was “inactive” each time. The Potency entry in experiment [9] and in experiment [10] was “inactive” each time. Besides, the Potency in experiment [4] is 2 µM (active).

`COc1cc2nc(N3CCN(C(=O)[C@@H]4COc5ccccc5O4)CC3)nc(N)c2cc1OC`: the Potency result in experiment [2], in experiment [5], in experiment [11], in experiment [6] and in [12] was “inactive” each time. In [13], the Potency was 13.5 µM (active).

Regarding `C/C(=C\CNc1ncnc2nc[nH]c12)CO`, the Potency in experiment [1] is above 46 µM.

Turning to `COCCOC(=O)C1=C(C)NC(C)=C(C(=O)OC(C)C)[C@H]1c1cccc([N+](=O)[O-])c1`, in experiment [1], the Potency is above 20.6 µM.

Turning to `COc1cccc(-c2nc(NCCc3c[nH]c4ccc(OC)cc34)c3ccccc3n2)c1`, the Potency in [1] is above 46 µM.

With `COc1cc2ccc(=O)oc2c(O)c1O`, in [1], the Potency is above 46 µM.

Turning to `Cc1ccnc(N)c1`, the Potency in experiment [1] was above 46 µM.

Turning to `CC1(C)S[C@@H]2[C@H](NC(=O)[C@@H](N)c3ccccc3)C(=O)N2[C@H]1C(=O)O[C@H]1OC(=O)c2ccccc21`, the Potency result in experiment [2], in experiment [14], in [15], in [3], in experiment [4] and in [16] was “inactive” throughout. Besides, the Potency entry in experiment [5], in experiment [11], in [6], in experiment [7], in experiment [8] and in experiment [9] was “inactive” in each case. In addition, the Potency entry in experiment [12], in experiment [13], in experiment [17], in [10], in [18] and in experiment [19] was “inactive” each time. Moreover, the Potency entry in experiment [20] is “inactive”.

Turning to `CC[C@H](C(=O)[C@H](C)[C@H](O)[C@H](C)CCc1ccc(C)c(O)c1C(=O)O)[C@H]1O[C@](CC)([C@@H]2CC[C@@](O)(CC)[C@H](C)O2)C[C@H]1C`, in experiment [1], the Potency is above 20.6 µM.

For `C[C@@](N)(C(=O)O)c1cccc(CC(=O)O)c1`, the Potency in experiment [1] was above 46 µM.

For the compound `O=c1cc(-c2cccc(O)c2)oc2cc(O)ccc12`, in [1], the Potency was above 46 µM.

`Nc1ncn([C@H]2O[C@@H](CO)[C@@H](O)[C@@H]2O)c(=O)n1`: the Potency in experiment [1] was above 20.6 µM.

`COc1ccc2c(c1)N(C[C@@H](C)CN(C)C)c1ccccc1S2`: the Potency in experiment [1] was above 20.6 µM. Besides, the Potency entry in experiment [2], in experiment [14], in [15], in experiment [3], in experiment [16] and in [5] was “inactive” each time. Further, the Potency result in [11], in experiment [7], in [8], in [9], in [12] and in experiment [17] was “inactive” in each case. The Potency entry in [10], in experiment [18], in experiment [19] and in experiment [20] was “inactive” throughout.

Consider `CO[C@@H]1CC[C@@]2(C)[C@@H](CC[C@@]3(C)[C@H]2CC=C2[C@H]4CC(C)(C)[C@H](O)[C@@H](OC(C)=O)[C@]4(CO)[C@H](O)C[C@]23C)[C@@]1(C)CO` (tested in a mixture with another compound), for which the Potency in [1] was above 20.6 µM.

In the case of `CCC(C)(C)C(=O)O[C@@H]1C[C@H](C)C=C2C=C[C@H](C)[C@@H](CC[C@H]3C[C@@H](O)CC(=O)O3)[C@H]21`, the Potency in [1] was above 20.6 µM. The Potency result in experiment [2], in [14], in experiment [15], in experiment [3], in [4] and in [16] was “inactive” in each case. Besides, the Potency entry in [5], in [11], in experiment [6], in experiment [7], in [8] and in experiment [9] was “inactive” throughout. Besides, the Potency entry in experiment [12], in experiment [13] and in experiment [18] was “inactive” throughout.

Consider `COc1cc(N[C@@H](C)CCCN)c2ncccc2c1`, for which the Potency result in [2] is “inactive”. The Potency in experiment [14] is 3.16 µM (active); in [15], 3.61 µM (active); in [3], 2.28 µM (active); in [4], 2.51 µM (active); in experiment [16], 3.55 µM (active); in experiment [5], 1.26 µM (active). The Potency is 1.26 µM (active) in experiment [11]; 1.81 µM (active) in [7]; 0.891 µM (active) in experiment [8]; 3.61 µM (active) in experiment [9]; 2.03 µM (active) in experiment [12]; 0.572 µM (active) in [13]. Moreover, the Potency in [17] was 1.41 µM (active); in experiment [10], 2.24 µM (active); in [18], 1 µM (active); in experiment [19] it was 1.41 µM (active); in experiment [20], 1.41 µM (active).

Values taken from PubChem BioAssay (NCATS).
